The values below come from PubChem BioAssay.

Test [1] can be described thus: A549 cell viability effects, profiling panel, calcein-AM fluorescence, 48 h, basal (AID 1162). The note with it: higher = more signal.
The nature of test [2]: adipocyte viability effects, profiling panel, cell-based, 3T3-L1 adipocytes, calcein-AM fluorescence, 48 h, basal (AID 1163). Particulars: 3T3-L1 adipocytes viability, higher = more signal.
A short description of test [3]: HepG2 cell viability effects, profiling panel, calcein-AM fluorescence, 48 h, basal (AID 1164). The note with it: higher = more signal.
A short description of test [4]: MM1S cell viability effects, profiling panel, calcein-AM fluorescence, 48 h, basal (AID 1165).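 Note: viability of MM1S multiple myeloma cells under basal unstimulated conditions.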 Particulars: higher = more signal.
A short description of test [5]: basal RPMI8226 viability, no added stimulus, profiling panel, cell-based, calcein-AM fluorescence, 48 h, PK04 Diversity Set (AID 1166).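 Note: cells grown under basal conditions without added stimulus.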 The note with it: RPMI8226 myeloma viability, higher = more signal.
Test [6] is described as follows: basal HepG2 mitochondrial membrane potential changes, profiling panel, cell-based, JC-1 fluorescence, 24 h, 100 nL compound (AID 1167). Particulars: higher = more signal.
Test [7] in a line: basal 3T3-L1 adipocyte mitochondrial potential changes, profiling panel, cell-based, JC-1 fluorescence, 3T3-L1 adipocytes, 24 h, 100 nL compound (AID 1168). Particulars: JC-1 mitochondrial fluorescence, higher = more signal, called active from +8 up or from −8 down.
The nature of test [8]: basal RPMI8226 mitochondrial membrane potential changes, profiling panel, cell-based, JC-1 fluorescence, 24 h, 100 nL compound (AID 1169). The note with it: RPMI8226 myeloma, JC-1 mitochondrial potential fluorescence, higher = more signal.
Test [9] is described as follows: basal MM1S mitochondrial membrane potential changes, profiling panel, cell-based, JC-1 fluorescence, 24 h, 100 nL compound (AID 1170). The note with it: higher = more signal.
A short description of test [10]: A549 lung cancer cell viability effects, profiling panel, resazurin fluorescence, 24 h, PK04 Diversity Set (AID 1171). Particulars: higher = more signal, called active from +8 up or from −8 down. In general terms: Resazurin is reduced to fluorescent resorufin, in cell work by metabolically active cells.

Activity calls are given as the source filed them.
Note: test concentration not given here.

As to `NCCCCCNC(=O)[C@@H]1C[C@@H]2C(=O)N3CCC[C@H]3C(=O)N2[C@@H]1c1cccc(OCCO)c1`, the z-score in test [1] is -0.323; in test [2] it was 0.571; in test [3] it was -0.168; in test [4] it was 0.0689; in test [5] it was 0.0959; in [6], -1.5. For the same compound, the z-score in test [7] is -0.812 (inactive); in test [8], 0.167; in [9], 0.543; in test [10] it was 0.142 (inactive).
Turning to `CCCNC(=O)[C@@H]1c2ccccc2C(=O)N(c2ccc(C)cn2)[C@H]1c1ccc(CO)cc1`, the z-score in [1] was -0.293; in test [2], -0.857; in test [3] it was -0.108; in test [4] it was -0.336; in test [5], -0.0505; in test [6], -0.833. Moreover, the z-score in test [7] was 0.123 (inactive); in [8], 0.657; in test [9], -0.351; in [10] it was 0.418 (inactive).
In the case of `CC(CCC(=O)OC[C@H]1O[C@H](C#Cc2ccccc2)C=C[C@@H]1Oc1ccc(C)cc1)=NOC[C@@H](O)COCc1ccco1`, the z-score in [1] is 0.303; in [2], -0.135; in test [3], -0.45; in test [4] it was -2.4; in test [5] it was -2.27; in [6], -1.54. Besides, the z-score in [7] was 0.324 (inactive); in [8], -0.31; in [9] it was -1.31; in [10], -0.0838 (inactive).
On to `CCOC(=O)CCN1C(=O)[C@H]2[C@H]3[C@H](O)[C@H](O)CC(=NOC[C@@H](O)COCc4ccco4)[C@H]3CC[C@H]2C1=O`, for which the z-score in test [1] is -1.43; in test [2], 0.8; in test [3] it was -0.524; in test [4], -2.09; in test [5], -2.29; in [6], -0.803. Further, the z-score in test [7] was -0.433 (inactive); in test [8], -0.126; in test [9], -0.612; in test [10] it was -0.383 (inactive).
In the case of `CC(CCN1CCc2nc(-c3ccccc3)c(-c3ccccc3)cc2C1)=NO[C@@H](C)c1cn([C@H](CO)Cc2ccccc2)nn1`, the z-score in test [1] was 2.69; in test [2], 0.343; in test [3] it was 1.4; in test [4], -0.352; in test [5] it was -0.0077; in test [6] it was 1.87. Besides, the z-score is -0.353 (inactive) in test [7], 0.555 in [8], 0.41 in test [9] and -0.81 (inactive) in test [10].
As for `CO[C@H]1COC(=O)CC=C[C@H](C)[C@@H](NS(=O)(=O)c2ccc(C)cc2)COC(=O)CC=C[C@@H]1C`, the z-score in [1] is 0.368; in test [2], 0.902; in [3], 0.605; in test [4], -0.204; in test [5] it was 0.15; in [6], -0.0318. The z-score in test [7] is -1.58 (inactive); in test [8], 0.0791; in [9], -1.17; in [10] it was -0.0226 (inactive).
Consider `O=C1[C@H]2[C@H]3[C@H](O)[C@H](O)CC(=NO[C@@H]4O[C@H](CO)[C@@H](O)[C@H](O)[C@H]4O)[C@H]3CC[C@H]2C(=O)N1Cc1ccccc1`, for which the z-score is -0.0916 in test [1]; -0.0474 in test [2]; -0.571 in test [3]; 0.713 in test [4]; -0.716 in test [5]; 0.616 in test [6]. Moreover, the z-score in test [7] was -0.0221 (inactive); in test [8], 0.42; in test [9], -0.755; in test [10] it was 0.623 (inactive).
Consider `CCCCC(=C=CC[C@H](O)c1ccccc1OCCO)C[C@H](O)COCc1ccccc1`, for which the z-score was 0.395 in test [1]; 0.0907 in test [2]; 0.514 in [3]; -2.92 in test [4]; -1.29 in [5]; -0.0498 in [6]. For the same compound, the z-score in test [7] is -0.643 (inactive); in test [8] it was -0.621; in [9] it was -0.611; in test [10] it was 0.189 (inactive).
Regarding `O=C(NN=C1C[C@@H](O)[C@@H](O)[C@@H]2[C@@H]3C(=O)N(c4cccc(Oc5ccccc5)c4)C(=O)[C@@H]3CC[C@@H]12)OCc1ccccc1`, the z-score was 0.359 in test [1]; 0.51 in [2]; -0.492 in [3]; -0.0408 in test [4]; -0.238 in test [5]; -0.659 in test [6]. In addition, the z-score in [7] is -0.0191 (inactive); in [8] it was 0.682; in test [9], 0.615; in [10] it was 0.413 (inactive).
For `CC(C)(C)N1C(=O)[C@H]2[C@H]3[C@H](O)[C@H](O)CC(=NOCc4ccccc4)[C@@H]3CC[C@H]2C1=O`, the z-score in test [1] is 0.366; in [2] it was 0.218; in test [3], 0.586; in [4], -0.0096; in test [5], 0.519; in test [6], 0.858. For the same compound, the z-score is -0.249 (inactive) in [7], 0.701 in test [8], -1.01 in test [9] and -1.58 (inactive) in test [10].
In the case of `COC(=O)[C@H](C)NC(=O)CCC1CC(OC(=O)NCc2cccc3ccccc23)CC2(CCCC(COC(=O)NCCc3ccc(Cl)cc3)O2)O1` (stereo not given in full), the z-score in test [1] is 0.346; in test [2] it was 0.118; in test [3], 0.0326; in [4], -0.333; in [5], -0.94; in test [6], 0.159. For the same compound, the z-score in test [7] is -0.294 (inactive); in test [8], -0.318; in test [9], -0.197; in [10], 0.871 (inactive).
`CC(C)OC(=O)C=C1C[C@@H](c2ccc(C#N)cc2)O[C@@H](c2ccc(C#N)cc2)O1`: the z-score in test [1] is -0.301; in test [2], 0.538; in test [3], -0.0099; in test [4], -2.29; in test [5] it was -0.69; in [6], -1.06. In addition, the z-score in test [7] is -0.195 (inactive); in test [8], -0.462; in [9], -2.22; in test [10] it was 0.199 (inactive).
As to `CC(C)CON=C1C[C@@H](O)[C@@H](O)[C@@H]2[C@@H]3C(=O)N(C[C@@H]4CCCO4)C(=O)[C@@H]3CC[C@H]12`, the z-score was -0.31 in test [1]; -0.528 in test [2]; -0.222 in test [3]; 0.12 in [4]; -0.259 in test [5]; -0.637 in [6]. The z-score in test [7] is -1.27 (inactive); in test [8] it was 0.347; in test [9], 0.0335; in test [10], 0.322 (inactive).
Turning to `C=CCNC(=O)[C@H]1[C@@H]2C(=O)O[C@@H](c3ccccc3)[C@@H](c3ccccc3)N2[C@@H](c2ccc(O)cc2)[C@]12C(=O)N(C(=O)OCCOC)c1ccc(C#CC3=CCCCC3)cc12`, the z-score in test [1] was -1.1; in test [2], 0.537; in [3], -0.444; in test [4] it was -2.53; in [5], -3.23; in test [6], -1.47. In addition, the z-score in test [7] was -0.777 (inactive); in [8] it was -0.611; in test [9] it was -0.324; in test [10] it was 0.512 (inactive).
